Measurements reported in PubChem BioAssay (NCATS).
Inconclusive results are not listed. Activity calls are given as the source filed them. The call rests on the fitted dose curve; in most records, active means well fitted curve in the direction sought with a large enough effect; inconclusive means small, poorly fitted or top-dose-only effect, or another doubt; inactive means no such curve, though single readings can be large; an effect the other way counts as inactive or inconclusive.

Legend:
[1] = BET inhibitor-based combinations targeting novel dependencies in MECOM-rearranged (r) AML: SET-2 cell line (AID 2202231); settings: SET-2 AML cells viability, CellTiter-Glo luminescence, 48 h; viability: stronger effect = lower value, concentration not given here; further: nearly all actives have a fitted effect of over 35% in size;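 on viability: plate controls were DMSO treated cells for no effect and wells without cells for full effect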
How it was run: (§1)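 Readout: CellTiter-Glo luminescence. Exposure: 48 h, 11 concentrations, 500 cells/well. Metric: AUC and within-line Z-AUC after DMSO/empty-well normalization.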

[2] = BET inhibitor-based combinations targeting novel dependencies in MECOM-rearranged (r) AML: MV-4-11 cell line (AID 2202233); settings: MV-4-11 AML viability, CellTiter-Glo luminescence, 48 h; series mostly up to 46 µM; further: nearly all actives have a fitted effect of over 45% in size
How it was run: (§2)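 Seeding density was 500 cells/well, and drug exposure lasted 48 hr under standard culture conditions. Read-out used CellTiter-Glo reagent with a 15 min room-temperature incubation before luminescence measurement; AUC and Z-AUC summarize the normalized responses.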

[3] = BET inhibitor-based combinations targeting novel dependencies in MECOM-rearranged (r) AML: HNT-34 cell line (AID 2202234); settings: HNT-34 AML viability, CellTiter-Glo luminescence, 48 h; series mostly up to 46 µM; further: nearly all actives have a fitted effect of over 35% in size
How it was run: as §2

[4] = BET inhibitor-based combinations targeting novel dependencies in MECOM-rearranged (r) AML: AML-191 cell line (AID 2202236; further: nearly all actives have a fitted effect of over 35% in size); settings: AML-191 viability, CellTiter-Glo luminescence, 48 h; series mostly up to 46 µM
How it was run: as §1

[5] = BET inhibitor-based combinations targeting novel dependencies in MECOM-rearranged (r) AML: UCSD-AML1 cell line (AID 2202235); settings: UCSD-AML1 AML cells viability, CellTiter-Glo, 48 h; series mostly up to 46 µM; further: nearly all actives have a fitted effect of over 40% in size
How it was run: as §2

[6] = BET inhibitor-based combinations targeting novel dependencies in MECOM-rearranged (r) AML: AML-194 cell line (AID 2202237; further: nearly all actives have a fitted effect of over 40% in size); settings: AML-194 (MECOM-r AML) viability, CellTiter-Glo, 48 h; series mostly up to 46 µM
How it was run: as §1
Potency means the concentration at half of the fitted maximal effect.

COc1ccc(-c2nc(N3CCOCC3)c3sc(CN(C)c4ncc(C(=O)NO)cn4)cc3n2)cn1
active: Potency [1] 0.0295 µM | Potency [2] 0.0235 µM | Potency [3] 0.0417 µM | Potency [4] 0.0468 µM

CC1(C)O[C@@H]2C[C@H]3[C@@H]4C[C@H](F)C5=CC(=O)C=C[C@]5(C)[C@H]4[C@@H](O)C[C@]3(C)[C@]2(C(=O)CO)O1
inactive: viability [1] 108% | Potency [2] | Potency [3] | Potency [5] | Potency [6]

COc1ccccc1C(=O)Nc1cc2c(cc1N1CCNC[C@H]1C)n(C)c(=O)n2C
active: Potency [2] 5.9 µM
inactive: viability [1] 103% | Potency [5]

COc1nc(OCc2cccc(-c3ccccc3)c2C)ccc1CNCCNC(C)=O
active: Potency [1] 26.3 µM | Potency [2] 16.6 µM | Potency [3] 26.3 µM | Potency [5] 20.9 µM | Potency [4] 18.6 µM | Potency [6] 26.3 µM

CC(C)(C(=O)NCC(F)(F)C(F)(F)F)C(=O)N[C@@H]1C(=O)Nc2ccccc2-c2ccccc21
inactive: viability [1] 105% | Potency [2] | Potency [3] | Potency [5] | Potency [4] | Potency [6]

Cc1ccc(NC(=O)[C@H]2CCCN(C(=O)c3c(C)cccc3F)[C@H]2c2ccc(NC3CCCC3)cc2)cc1C(F)(F)F
active: Potency [3] 9.34 µM
inactive: viability [1] 94.7% | Potency [2] | Potency [5] | Potency [4] | Potency [6]

CC(C)(NS(=O)(=O)c1ccc2c(Cl)cnc(N=C(N)N)c2c1)C(=O)O
inactive: viability [1] 117% | Potency [2] | Potency [3] | Potency [5] | Potency [4] | Potency [6]

CN[C@@H](C)C(=O)N[C@H](C(=O)N1CCC[C@H]1c1nc(C(=O)c2ccc(F)cc2)cs1)C1CCCCC1
active: Potency [1] 16.6 µM | Potency [2] 16.6 µM | Potency [5] 20.9 µM

O=C(c1ccc(Nc2nc(C3CC3)cn3c(-c4cn[nH]c4)cnc23)c(F)c1)N1CCOCC1
active: Potency [2] 1.18 µM | Potency [3] 5.25 µM | Potency [4] 20.9 µM
inactive: viability [1] 57.2%

CC1=NN(c2ccc(C(=O)O)cc2)C(=O)/C1=C/c1ccc(-c2cc(C)c(C)cc2[N+](=O)[O-])o1
inactive: viability [1] 112% | Potency [2] | Potency [3] | Potency [5] | Potency [4] | Potency [6]

C[C@@H](OC[C@@]1(c2ccccc2)CC[C@]2(CCC(=O)N2)CN1)c1cc(C(F)(F)F)cc(C(F)(F)F)c1
active: Potency [1] 20.9 µM | Potency [2] 20.9 µM | Potency [3] 18.6 µM | Potency [4] 18.6 µM | Potency [6] 26.3 µM

O=c1oc2cc(O)ccc2s1
inactive: viability [1] 106% | Potency [2] | Potency [3] | Potency [5] | Potency [4] | Potency [6]

Cn1c(-c2ccccc2C(F)(F)F)nnc1C12CCC(c3noc(C4CC(F)(F)C4)n3)(CC1)CC2
inactive: viability [1] 105% | Potency [3] | Potency [5] | Potency [6]
active: Potency [2] 16.6 µM

C=C1C(=CC=C2CCC[C@]3(C)[C@@H]([C@H](C)C=C[C@H](C)C(C)C)CC[C@@H]23)C[C@@H](O)C[C@@H]1O
active: Potency [1] 23.5 µM | Potency [2] 16.6 µM | Potency [3] 18.6 µM | Potency [4] 23.5 µM
inactive: Potency [5]
